The values below come from PubChem BioAssay (Tox21).

Assay [1] has as its target Acetylcholinesterase (Homo sapiens) (UniProt P22303). The assay can be described thus: Acetylcholinesterase (AChE) small molecule antagonists: enzyme-based qHTS assay (AID 1347397; calls by dose curve; note: nearly all actives have a fitted effect of over 55% in size). Particulars: Potency: AChE enzyme activity inhibition. The method, boiled down:
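Compound or DMSO vehicle was pin-transferred onto recombinant human AChE (50 mU/mL as dispensed) and left 30 min at room temperature. Acetylthiocholine with DTNB then started the reaction, read colorimetrically 10 min later.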
(In general: qHTS replaces the single test concentration by a dilution series.)

For assay [2] the target is unchanged. Nature of the assay: Acetylcholinesterase (AChE) small molecule antagonists: fluorescence cell-based qHTS assay (AID 1347398; calls by dose curve; note: nearly all actives have a fitted effect of over 50% in size). Particulars: Potency: AChE activity. The procedure, abridged:
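Using neuroblastoma SH-SY5Y cells as the enzyme source, test chemicals are preincubated 30 min at 37 C; AChE-driven acetylthiocholine cleavage is then quantified by thiocholine-dependent Thiolite Green fluorescence after 40 min at room temperature.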

The target is the same in assay [3]. Nature of the assay: Acetylcholinesterase (AChE) small molecule antagonists: enzyme-based qHTS assay with human liver microsomes (AID 1347399; calls by dose curve; note: nearly all actives have a fitted effect of over 60% in size). The settings on record: Potency: qHTS inhibition. The procedure, abridged: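 Recombinant human AChE (50 mU/mL in the enzyme mix) and human liver microsomes (0.25 mg/mL final) were preincubated with compound and NADPH (0.25 mg/mL final) for 30 min at 37 C. Acetylthiocholine/DTNB was then added; thiocholine was read colorimetrically after 10 min at room temperature.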

Assay [4] concerns the target Cytochrome P450 2D6 (Homo sapiens) (UniProt P10635). The assay can be described thus: Cytochrome P450 Family 2 Subfamily D Member 6 (CYP2D6) small molecule antagonists: luciferase reporter qHTS assay (AID 1671196). Note: nearly all actives have a fitted effect of over 50% in size. Note: potency is the fitted concentration of half-maximal effect. The method, boiled down:
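Room-temperature luminescent CYP2D6 activity assay: compound preincubated 10 min with enzyme–substrate mix, NADPH-initiated reaction 1 h, detection reagent 20 min before reading.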
In general terms: In a reporter assay the amount or activity of a reporter protein is the signal.

For assay [5], the target named is Cytochrome P450 2C19 (Homo sapiens) (UniProt P33261). The assay can be described thus: Cytochrome P450 Family 2 Subfamily C Member 19 (CYP2C19) small molecule antagonists: luciferase reporter qHTS assay (AID 1671197). Note: nearly all actives have a fitted effect of over 65% in size. Note: potency is the fitted concentration of half-maximal effect. The procedure, abridged: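 CYP2C19 P450-Glo, 1536-well qHTS. Cpd + enzyme/proluciferin substrate 10 min RT; + NADPH regen, 37C 1 h; stop with luciferin detection reagent, 20 min RT, luminescence (RLU). Pos ctrl ketoconazole.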
Chain of Cytochrome P450 2C19 (Homo sapiens) (P33261 whole entry, looked up): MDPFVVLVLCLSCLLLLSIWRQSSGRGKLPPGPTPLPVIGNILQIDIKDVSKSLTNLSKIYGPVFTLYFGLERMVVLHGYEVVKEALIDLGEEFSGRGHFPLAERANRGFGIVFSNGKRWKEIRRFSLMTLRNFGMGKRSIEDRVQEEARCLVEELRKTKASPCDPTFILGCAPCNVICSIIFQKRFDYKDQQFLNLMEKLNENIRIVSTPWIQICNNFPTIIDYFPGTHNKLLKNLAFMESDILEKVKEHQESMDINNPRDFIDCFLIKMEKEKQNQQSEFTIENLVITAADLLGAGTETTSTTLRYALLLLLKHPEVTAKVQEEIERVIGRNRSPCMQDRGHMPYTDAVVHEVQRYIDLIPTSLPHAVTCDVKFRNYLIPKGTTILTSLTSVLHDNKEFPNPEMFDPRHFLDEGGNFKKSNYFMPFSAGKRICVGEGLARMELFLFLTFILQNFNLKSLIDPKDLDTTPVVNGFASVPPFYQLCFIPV

In assay [6] the target is Cytochrome P450 2C9 (Homo sapiens) (UniProt P11712). The assay can be described thus: Cytochrome P450 Family 2 Subfamily C Member 9 (CYP2C9) small molecule antagonists: luciferase reporter qHTS assay (AID 1671198). Note: nearly all actives have a fitted effect of over 50% in size. Note: potency is the fitted concentration of half-maximal effect. The method, boiled down:
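CYP2C9 activity was measured with a P450-Glo proluciferin substrate. Enzyme–substrate mix was held with compound for 10 min at room temperature, then NADPH regeneration solution was added for 1 h at 37C. Luciferin product was read as luminescence.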

The target in assay [7] is Cytochrome P450 1A2 (Homo sapiens) (UniProt P05177). Nature of the assay: Cytochrome P450 Family 1 Subfamily A Member 2 (CYP1A2) small molecule antagonists: luciferase reporter qHTS assay (AID 1671199). Note: nearly all actives have a fitted effect of over 50% in size. Note: potency is the fitted concentration of half-maximal effect. The method, boiled down:
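Room-temperature CYP1A2 reaction with proluciferin substrate: compounds added from DMSO, 10 min preincubation, NADPH regeneration for 1 h. Luciferin detection reagent then added; luminescence recorded as RLU.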

Assay [8] has as its target Voltage-gated inwardly rectifying potassium channel KCNH2 (Homo sapiens) (UniProt Q12809). Nature of the assay: Human Ether-a-go-go-Related Gene (hERG) channel small molecule antagonists: fluorescence cell-based qHTS assay (AID 1671200). Note: nearly all actives have a fitted effect of over 50% in size. Note: potency is the fitted concentration of half-maximal effect. The method, boiled down: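 Read-out: thallium influx as a surrogate for potassium, tracked as fluorescence (480 nm ex/540 nm em) every second for 2 min after Stimulus Buffer addition in dye-loaded hERG-U2OS cells.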

Assay [9] deals with Cytochrome P450 3A4 (Homo sapiens) (UniProt P08684). Nature of the assay: Cytochrome P450 Family 3 Subfamily A Member 4 (CYP3A4) small molecule antagonists: luciferase reporter qHTS assay (AID 1671201). Note: nearly all actives have a fitted effect of over 50% in size. Note: potency is the fitted concentration of half-maximal effect. The procedure, abridged: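 Luminescent readout (RLU) proportional to CYP3A4 activity, from luciferin generated off a proluciferin substrate. Enzyme–substrate mix plus compound 10 min at room temp, NADPH regeneration 1 h, detection reagent 20 min.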
Chain of Cytochrome P450 3A4 (Homo sapiens) (P08684 whole entry, looked up): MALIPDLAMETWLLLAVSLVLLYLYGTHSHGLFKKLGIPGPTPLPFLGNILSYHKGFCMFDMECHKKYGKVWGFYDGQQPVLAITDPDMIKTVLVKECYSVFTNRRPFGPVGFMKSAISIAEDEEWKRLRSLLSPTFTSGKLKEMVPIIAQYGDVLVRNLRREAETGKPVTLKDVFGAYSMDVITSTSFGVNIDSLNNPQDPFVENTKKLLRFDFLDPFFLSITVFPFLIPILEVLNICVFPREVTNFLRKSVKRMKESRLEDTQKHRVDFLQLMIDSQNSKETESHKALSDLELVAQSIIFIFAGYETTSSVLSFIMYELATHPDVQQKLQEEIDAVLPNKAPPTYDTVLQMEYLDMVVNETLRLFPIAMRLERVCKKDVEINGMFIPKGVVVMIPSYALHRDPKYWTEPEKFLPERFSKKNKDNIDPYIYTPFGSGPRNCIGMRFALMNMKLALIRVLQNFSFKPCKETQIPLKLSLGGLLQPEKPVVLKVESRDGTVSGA

“And” between values parts separate entries of the source, which are not always exact repeats. Identical values can stand only once. Inconclusive results are not listed. The source made the active and inactive calls. Unless noted, calls come from the whole dose curve; as a rule, active = well fitted curve in the direction sought with a large enough effect in the repeat runs; inconclusive = weak or mixed curves; inactive = no such curve, though single readings can be large; an effect the other way counts as inactive or inconclusive.

Chain of Voltage-gated inwardly rectifying potassium channel KCNH2 (Homo sapiens) (Q12809 whole entry, looked up): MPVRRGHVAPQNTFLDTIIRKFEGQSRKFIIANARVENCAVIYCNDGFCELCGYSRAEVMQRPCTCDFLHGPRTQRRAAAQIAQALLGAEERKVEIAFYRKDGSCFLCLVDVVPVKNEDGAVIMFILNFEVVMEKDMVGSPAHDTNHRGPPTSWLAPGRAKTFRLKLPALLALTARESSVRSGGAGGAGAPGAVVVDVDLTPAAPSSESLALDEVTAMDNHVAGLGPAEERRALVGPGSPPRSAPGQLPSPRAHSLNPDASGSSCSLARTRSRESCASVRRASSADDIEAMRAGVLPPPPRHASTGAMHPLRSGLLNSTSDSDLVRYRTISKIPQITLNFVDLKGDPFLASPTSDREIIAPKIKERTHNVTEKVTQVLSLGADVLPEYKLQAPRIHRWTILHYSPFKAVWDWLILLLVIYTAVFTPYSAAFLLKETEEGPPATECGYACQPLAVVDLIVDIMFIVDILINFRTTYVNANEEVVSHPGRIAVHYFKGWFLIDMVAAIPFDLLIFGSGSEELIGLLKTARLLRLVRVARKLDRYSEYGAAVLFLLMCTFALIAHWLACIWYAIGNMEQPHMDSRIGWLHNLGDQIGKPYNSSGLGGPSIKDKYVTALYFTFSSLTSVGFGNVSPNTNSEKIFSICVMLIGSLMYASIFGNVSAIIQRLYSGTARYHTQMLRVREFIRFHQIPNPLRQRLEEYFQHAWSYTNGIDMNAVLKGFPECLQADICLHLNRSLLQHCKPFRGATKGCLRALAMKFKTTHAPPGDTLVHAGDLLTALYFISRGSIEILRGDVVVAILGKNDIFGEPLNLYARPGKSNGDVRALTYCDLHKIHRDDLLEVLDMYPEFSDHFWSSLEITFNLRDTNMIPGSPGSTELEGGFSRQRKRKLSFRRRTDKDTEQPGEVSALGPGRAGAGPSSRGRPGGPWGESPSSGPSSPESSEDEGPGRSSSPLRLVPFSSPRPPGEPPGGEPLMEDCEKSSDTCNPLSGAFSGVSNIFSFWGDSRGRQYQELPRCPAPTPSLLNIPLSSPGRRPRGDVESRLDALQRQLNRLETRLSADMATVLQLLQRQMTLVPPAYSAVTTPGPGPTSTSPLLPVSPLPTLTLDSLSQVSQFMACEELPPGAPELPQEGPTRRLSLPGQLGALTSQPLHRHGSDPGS
Chain of Cytochrome P450 2D6 (Homo sapiens) (P10635 whole entry, looked up): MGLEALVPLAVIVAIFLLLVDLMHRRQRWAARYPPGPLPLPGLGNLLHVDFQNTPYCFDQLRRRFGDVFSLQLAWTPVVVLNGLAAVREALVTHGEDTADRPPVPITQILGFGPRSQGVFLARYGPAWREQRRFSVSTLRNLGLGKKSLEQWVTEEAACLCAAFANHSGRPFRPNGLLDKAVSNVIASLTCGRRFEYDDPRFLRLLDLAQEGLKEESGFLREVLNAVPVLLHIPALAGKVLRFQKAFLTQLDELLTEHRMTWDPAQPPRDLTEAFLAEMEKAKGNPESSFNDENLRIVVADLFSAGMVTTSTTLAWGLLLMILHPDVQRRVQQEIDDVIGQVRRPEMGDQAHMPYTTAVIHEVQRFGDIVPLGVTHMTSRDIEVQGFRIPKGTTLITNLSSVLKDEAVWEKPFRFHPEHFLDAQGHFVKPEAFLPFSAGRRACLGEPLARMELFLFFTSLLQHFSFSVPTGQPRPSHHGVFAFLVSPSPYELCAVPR
Chain of Cytochrome P450 2C9 (Homo sapiens) (P11712 whole entry, looked up): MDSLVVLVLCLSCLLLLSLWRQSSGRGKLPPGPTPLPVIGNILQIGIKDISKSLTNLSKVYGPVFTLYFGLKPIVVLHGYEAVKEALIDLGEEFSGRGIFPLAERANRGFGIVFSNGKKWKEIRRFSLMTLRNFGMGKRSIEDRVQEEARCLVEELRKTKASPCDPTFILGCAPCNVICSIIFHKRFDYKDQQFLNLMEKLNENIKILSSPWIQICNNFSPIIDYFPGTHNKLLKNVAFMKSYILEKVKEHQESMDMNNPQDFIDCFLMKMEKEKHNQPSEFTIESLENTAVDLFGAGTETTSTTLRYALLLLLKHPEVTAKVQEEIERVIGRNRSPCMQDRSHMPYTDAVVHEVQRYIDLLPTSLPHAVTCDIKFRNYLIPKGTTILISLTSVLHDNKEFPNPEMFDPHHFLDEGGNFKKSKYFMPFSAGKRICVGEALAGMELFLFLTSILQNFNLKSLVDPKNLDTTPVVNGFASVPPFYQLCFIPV
Chain of Acetylcholinesterase (Homo sapiens) (P22303 whole entry, looked up): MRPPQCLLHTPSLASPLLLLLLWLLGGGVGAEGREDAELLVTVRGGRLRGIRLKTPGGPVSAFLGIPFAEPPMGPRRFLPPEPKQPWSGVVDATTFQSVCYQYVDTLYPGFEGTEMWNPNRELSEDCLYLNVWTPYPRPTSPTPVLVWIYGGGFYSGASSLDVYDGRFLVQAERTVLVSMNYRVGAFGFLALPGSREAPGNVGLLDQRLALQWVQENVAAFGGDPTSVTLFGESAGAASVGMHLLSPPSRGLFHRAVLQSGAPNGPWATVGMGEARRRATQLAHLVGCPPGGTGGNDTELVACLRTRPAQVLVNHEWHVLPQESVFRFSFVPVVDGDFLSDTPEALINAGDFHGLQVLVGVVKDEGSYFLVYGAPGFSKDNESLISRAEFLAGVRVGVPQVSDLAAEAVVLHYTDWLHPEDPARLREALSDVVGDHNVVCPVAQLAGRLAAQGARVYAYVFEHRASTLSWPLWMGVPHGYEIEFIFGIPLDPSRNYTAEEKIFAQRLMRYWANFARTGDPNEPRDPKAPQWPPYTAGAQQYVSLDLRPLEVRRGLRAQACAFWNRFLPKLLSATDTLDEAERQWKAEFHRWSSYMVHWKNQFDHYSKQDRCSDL
Chain of Cytochrome P450 1A2 (Homo sapiens) (P05177 whole entry, looked up): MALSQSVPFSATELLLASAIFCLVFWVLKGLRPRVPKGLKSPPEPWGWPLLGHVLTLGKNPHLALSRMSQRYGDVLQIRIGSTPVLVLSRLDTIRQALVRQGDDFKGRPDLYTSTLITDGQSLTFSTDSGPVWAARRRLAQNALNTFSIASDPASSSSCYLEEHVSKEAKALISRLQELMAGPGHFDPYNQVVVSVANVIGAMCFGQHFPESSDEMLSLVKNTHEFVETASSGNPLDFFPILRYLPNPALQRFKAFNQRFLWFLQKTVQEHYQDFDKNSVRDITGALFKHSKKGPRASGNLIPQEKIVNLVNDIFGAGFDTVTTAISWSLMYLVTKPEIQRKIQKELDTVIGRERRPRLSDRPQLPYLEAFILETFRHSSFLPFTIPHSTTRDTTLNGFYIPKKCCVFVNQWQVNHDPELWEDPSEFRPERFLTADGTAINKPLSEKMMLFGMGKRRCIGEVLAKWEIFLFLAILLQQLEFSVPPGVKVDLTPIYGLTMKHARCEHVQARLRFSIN

For `N#CSCSC#N`, the Potency entry in [1], in assay [2], in assay [3], in [4] and in [9] was “inactive” each time. Also, the Potency in assay [5] was 72.6 µM (active); in [6], 32.4 µM (active) and 35.2 µM (active); in assay [7], 23 µM (active) and 28 µM (active); in assay [8] it was 56.2 µM (active) and 43.2 µM (active).
On to `COc1ccc(/C(=C/C(=O)N2CCOCC2)c2ccc(Cl)cc2)cc1OC`, for which the Potency result in assay [1], in assay [2], in assay [3], in [4] and in assay [7] was “inactive” in each case. In addition, the Potency in assay [5] was 56.4 µM (active); in assay [6], 31.7 µM (active); in assay [8] it was 12.3 µM (active); in assay [9], 3.17 µM (active).
Take `[Cl][Sb]([Cl])[Cl]`: the Potency result in assay [1], in assay [2], in assay [3], in assay [4], in assay [5] and in [6] was “inactive” each time. Also, the Potency result in assay [7] and in assay [8] was “inactive” in each case.
Consider `N#Cc1ccccc1Cl`, for which the Potency result in [1], in assay [2], in assay [3], in assay [4], in [5] and in [6] was “inactive” in each case. Moreover, the Potency entry in [7], in [8] and in assay [9] was “inactive” throughout.
Turning to `CC[C@H](C)[C@H]1O[C@]2(C=C[C@@H]1C)C[C@@H]1C[C@@H](C/C=C(\C)[C@@H](O[C@H]3C[C@H](OC)[C@@H](O[C@H]4C[C@H](OC)[C@@H](O)[C@H](C)O4)[C@H](C)O3)[C@@H](C)/C=C/C=C3\CO[C@@H]4[C@H](O)C(C)=C[C@@H](C(=O)O1)[C@]34O)O2`, the Potency result in assay [1], in assay [2] and in assay [3] was “inactive” throughout. For the same compound, the Potency was 33.3 µM (active) in assay [4], 21 µM (active) in assay [5], 10.5 µM (active) in assay [6] and 33.3 µM (active) in assay [7].
Regarding `c1cc[c]([Sb]([c]2ccccc2)[c]2ccccc2)cc1`, the Potency entry in [1], in assay [2], in assay [3], in assay [4] and in assay [7] was “inactive” throughout. For the same compound, the Potency in assay [5] and in assay [6] was 17.8 µM (active) throughout.
Regarding `CC(=[OH+])/C=C(/C)[O-].CC(=[OH+])/C=C(\C)[O-].CC(=[OH+])/C=C(\C)[O-].[Al]`, the Potency result in assay [1], in [2], in assay [3], in assay [4], in assay [5] and in [6] was “inactive” each time. For the same compound, the Potency result in assay [7] and in assay [8] was “inactive” each time.
Turning to `O=C/C(Cl)=C(/Cl)C(=O)O`, the Potency entry in [1], in assay [2], in assay [3], in [4], in assay [5] and in assay [6] was “inactive” each time. The Potency entry in [7] and in assay [8] was “inactive” throughout.
Regarding `Cc1cc(N=Nc2ccccc2C)ccc1N`, the Potency result in assay [1], in assay [2], in [3] and in [8] was “inactive” in each case. For the same compound, the Potency in assay [4] was 63.3 µM (active); in assay [5] it was 5.64 µM (active) and 8.94 µM (active); in assay [6] it was 5.03 µM (active) and 5.64 µM (active); in assay [7], 1.26 µM (active) and 2 µM (active).
`Cn1[nH]nnc1=S`: the Potency entry in assay [1], in assay [2], in [3] and in [4] was “inactive” in each case. Further, the Potency is 56.4 µM (active) in assay [5] and 71 µM (active) in [6].
Regarding `Oc1c(Br)c(Br)c(Br)c(Br)c1Br`, the Potency entry in assay [1], in assay [2], in assay [3], in [4], in assay [5] and in assay [8] was “inactive” each time. Moreover, in assay [9], the Potency entry is “inactive”. Besides, the Potency was 35.8 µM (active) in assay [6] and 56.8 µM (active) in assay [7].
On to `CN(C)CCc1c[nH]c2ccc(O)cc12`, for which the Potency entry in [1], in assay [2], in assay [3], in assay [5], in assay [7] and in [8] was “inactive” each time. Besides, the Potency in assay [4] is 17.4 µM (active); in assay [6] it was 24.6 µM (active).
For `CCCCOP(=O)(CCCC)OCCCC`, the Potency result in [1], in assay [2], in assay [3] and in [4] was “inactive” each time. The Potency was 11.2 µM (active) in assay [5], 31.7 µM (active) in [6] and 31.7 µM (active) in assay [7].
For `Clc1ccc(C(Cl)(Cl)Cl)c(Cl)c1`, the Potency entry in assay [1], in [2], in assay [3] and in [6] was “inactive” throughout. Also, the Potency in assay [4] is 31.9 µM (active); in [5] it was 80.2 µM (active).
`N#C/C=C/C#N`: the Potency entry in assay [1], in assay [2], in assay [3] and in assay [8] was “inactive” each time. In addition, the Potency in assay [4] was 74.4 µM (active); in assay [5], 18.7 µM (active); in assay [6], 37.3 µM (active); in assay [7], 29.6 µM (active).
Consider `CCOc1cc(C(C)(C)C)ccc1C1COC(c2c(F)cccc2F)=N1` (stereo not drawn), for which the Potency entry in [1], in [2] and in assay [3] was “inactive” each time. Also, the Potency in assay [4] is 5.43 µM (active); in assay [5], 3.42 µM (active); in assay [6] it was 12.2 µM (active); in [7], 24.2 µM (active); in assay [8], 13.3 µM (active).
On to `C=CC(=O)N(C)C`, for which the Potency result in [1], in assay [2], in [3], in assay [4], in [5] and in assay [6] was “inactive” throughout. The Potency result in assay [7], in assay [8] and in [9] was “inactive” each time.
For `O=C1NCN(c2ccccc2)C12CCN(CC1COc3ccccc3O1)CC2` (stereo not drawn), the Potency result in assay [1], in [2], in assay [3] and in assay [7] was “inactive” each time. The Potency is 0.11 µM (active) in assay [4], 4.36 µM (active) in [5], 8.71 µM (active) in assay [6] and 7.56 µM (active) in assay [8].
Regarding `ClC1=C(Cl)C2(Cl)C3C(Cl)C(Cl)CC3C1(Cl)C2(Cl)Cl` (stereo not drawn), the Potency result in assay [1], in [2], in assay [3], in assay [4] and in assay [7] was “inactive” each time. In addition, the Potency is 3.16 µM (active) and 3.56 µM (active) in assay [5]; 31.6 µM (active) and 20 µM (active) in [6]; 24.5 µM (active) in assay [8]; 708 nM (active) and 2 µM (active) in assay [9].
Consider `NC(=O)c1ccc(N)nc1`, for which the Potency result in [1], in assay [2], in [3], in assay [4], in assay [5] and in assay [6] was “inactive” in each case. Besides, the Potency entry in [7], in [8] and in assay [9] was “inactive” in each case.
Regarding `Cc1cc(C(F)(C(F)(F)F)C(F)(F)F)ccc1NC(=O)c1cccc(I)c1C(=O)NC(C)(C)CS(C)(=O)=O`, the Potency result in [1], in [2], in assay [3], in assay [5], in [7] and in [8] was “inactive” in each case. Further, the Potency in [4] is 4.51 µM (active); in assay [6] it was 20.1 µM (active); in assay [9], 2.01 µM (active).
Take `CNC(C)Cc1ccc2c(c1)OCO2` (stereo not drawn): the Potency result in assay [1], in [2], in assay [3], in assay [5], in [6] and in assay [7] was “inactive” each time. Besides, the Potency result in assay [8] and in [9] was “inactive” throughout. In assay [4], the Potency was 0.491 µM (active).
